Calls of active or inactive are those of the source. How the source made its calls: active means hit-call score of the fitted dose curve at least 0.9, where 1 is the maximum; inactive means score below 0.9.
Tests used:
Details in all cases: mRNA level, 48 h; actives raise or lower the signal
[1] = read-out: Early growth response protein 1 (EGR1) transcription factor, EGR1 (gene 1958); experiment: LTEA_HepaRG_EGR1: Life Technologies and Expression Analysis (LTEA) Assay for Early growth response protein 1 (EGR1) transcription factor using HepaRG (AID 2283490)
Method in brief: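 EGR1 expression change in human HepaRG after 48 h chemical exposure, assessed by housekeeping-normalized qRT-PCR; concentration-response up to 100 uM, fitted in both directions against DMSO controls.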

[2] = read-out: Ezrin (EZR), EZR (gene 7430); experiment: LTEA_HepaRG_EZR: Life Technologies and Expression Analysis (LTEA) Assay for Ezrin (EZR) using HepaRG (AID 2283491)
Method in brief: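 EZR transcript levels came from Fluidigm qRT-PCR and were normalized to three housekeeping genes after 48 h chemical exposure of HepaRG cells. Dosing used an 8-point half-log series with a 100 uM top concentration in 0.5% DMSO, tested in duplicate; both directions were fitted versus vehicle.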

[3] = read-out: Cytochrome P450 3A7 (Homo sapiens) (UniProt P24462); experiment: LTEA_HepaRG_CYP3A7: Life Technologies and Expression Analysis (LTEA) Assay for CYP3A7 using HepaRG (AID 2283492)
Method in brief: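 qRT-PCR of CYP3A7 in HepaRG lysates after 48 h treatment; concentration-response (8 points, max 100 uM) analysed bidirectionally relative to 0.5% DMSO controls.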

CYP3A5 (gene 1577) = experiment: LTEA_HepaRG_CYP3A5: Life Technologies and Expression Analysis (LTEA) Assay for CYP3A5 using HepaRG (AID 2283493)
Method in brief: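 Human HepaRG hepatic cells receive 48 h chemical treatment at eight concentrations (half-log steps from 100 uM) in 0.5% DMSO. Expression of CYP3A5 is quantified by Fluidigm qRT-PCR and normalized to three reference genes.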

[4] = read-out: Fatty Acid-Binding Protein 1 (FABP1), FABP1 (gene 2168); experiment: LTEA_HepaRG_FABP1: Life Technologies and Expression Analysis (LTEA) Assay for Fatty Acid-Binding Protein 1 (FABP1) using HepaRG (AID 2283494)
Method in brief: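 Values reflect bidirectional concentration-response fitting of FABP1 mRNA change against 0.5% DMSO controls. Human HepaRG cultures received eight half-log doses (top 100 uM) for 48 h; expression quantified by TaqMan qRT-PCR with housekeeping-gene normalization.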

[5] = read-out: Cytochrome P450 4A22 (Homo sapiens) (UniProt Q5TCH4); experiment: LTEA_HepaRG_CYP4A22: Life Technologies and Expression Analysis (LTEA) Assay for Cytochrome P450 4A22 (CYP4A22) using HepaRG (AID 2283495)
Method in brief: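 Concentration-response (8 points, max 100 uM, 0.5% DMSO) in human HepaRG liver cells after 48 h exposure. CYP4A22 mRNA by TaqMan qRT-PCR with housekeeping-gene normalization.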

[6] = read-out: Cytochrome P450 7A1 (Homo sapiens) (UniProt P22680); experiment: LTEA_HepaRG_CYP7A1: Life Technologies and Expression Analysis (LTEA) Assay for Cytochrome P450 7A1 (CYP7A1) using HepaRG (AID 2283496)
Method in brief: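 HepaRG, 48 h exposure, 8-pt half-log series from 100 uM, 0.5% DMSO vehicle, duplicates. Readout: TaqMan qRT-PCR mRNA vs three housekeeping genes; bidirectional curve fit against DMSO baseline.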

[7] = read-out: Glutathione S-Transferase (GSTA2), GSTA2 (gene 2939); experiment: LTEA_HepaRG_GSTA2: Life Technologies and Expression Analysis (LTEA) Assay for Glutathione S-Transferase (GSTA2) using HepaRG (AID 2283497)
Method in brief: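 Oxidative-stress marker GSTA2 is quantified by TaqMan qRT-PCR in HepaRG cultures treated 48 h across an eight-point range to 100 uM. Expression is normalized to endogenous controls and compared with 0.5% DMSO vehicle.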

[8] = read-out: Glutamate-cysteine ligase catalytic (GCLC), GCLC (gene 2729); experiment: LTEA_HepaRG_GCLC: Life Technologies and Expression Analysis (LTEA) Assay for Glutamate-cysteine ligase catalytic (GCLC) using HepaRG (AID 2283498)
Method in brief: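 Oxidative-stress marker GCLC is measured as mRNA change in human HepaRG liver cells after 48 h chemical treatment in 0.5% DMSO, eight concentrations from 100 uM. Activity is fitted bidirectionally against vehicle.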

[9] = read-out: growth arrest and DNA damage 45 (GADD45G), GADD45G (gene 10912); experiment: LTEA_HepaRG_GADD45G: Life Technologies and Expression Analysis (LTEA) Assay for growth arrest and DNA damage 45 (GADD45G) using HepaRG (AID 2283499)
Method in brief: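 Concentration-response in HepaRG: 48 h dosing, 0.5% DMSO, highest level 100 uM. GADD45G expression by qRT-PCR, normalised to endogenous controls; bidirectional fit to DMSO.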

Measured: AC50

Cytochrome P450 3A7 (Homo sapiens), sequence (P24462 whole entry, looked up): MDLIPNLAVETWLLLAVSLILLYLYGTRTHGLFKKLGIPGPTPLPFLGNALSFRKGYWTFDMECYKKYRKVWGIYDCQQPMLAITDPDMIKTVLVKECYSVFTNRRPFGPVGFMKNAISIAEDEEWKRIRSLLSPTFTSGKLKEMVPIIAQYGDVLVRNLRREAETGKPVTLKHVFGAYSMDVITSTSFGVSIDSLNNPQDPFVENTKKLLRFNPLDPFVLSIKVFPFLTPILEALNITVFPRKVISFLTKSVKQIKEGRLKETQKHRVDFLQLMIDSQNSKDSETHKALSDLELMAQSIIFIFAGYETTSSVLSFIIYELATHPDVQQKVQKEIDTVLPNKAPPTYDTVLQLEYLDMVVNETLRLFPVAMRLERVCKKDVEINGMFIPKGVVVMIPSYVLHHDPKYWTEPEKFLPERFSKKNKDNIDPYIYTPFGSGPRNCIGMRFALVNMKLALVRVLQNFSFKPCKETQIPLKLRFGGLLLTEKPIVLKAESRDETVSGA

CCCCCCCCn1sccc1=O
active: [3] 89.1 µM | CYP3A5 (gene 1577) 83.1 µM | [5] 78.9 µM | [6] 82.2 µM
inactive: all other assays above

ClC1=C(Cl)C2(Cl)C3C(Cl)C=CC3C1(Cl)C2(Cl)Cl (stereo not given)
active: [4] 15.9 µM | [5] 13.1 µM | [6] 13.8 µM
inactive: all other assays above

CCC12COCN1COC2
inactive: all assays above

CC(C)(O)c1cnn2c(-c3ccc(F)c(-c4c(F)cccc4C#N)c3)cnc2n1
active: [4] 1.57 µM | [5] 1.71 µM | [6] 4.14 µM
inactive: all other assays above

Cc1ccc(N)c(N)c1
active: [3] 35.9 µM | [4] 74.8 µM | [7] 28.9 µM
inactive: all other assays above

Clc1ccc(Cl)c(Cl)c1
active: [6] 50 µM | [7] 84 µM | [8] 9.92 µM
inactive: all other assays above

Cc1ccc(N)cc1
inactive: all assays above

CO[C@@H]1[C@H](OC(=O)NC(=O)CCl)CC[C@]2(CO2)[C@H]1[C@@]1(C)O[C@@H]1CC=C(C)C
active: [4] 1.96 µM
inactive: all other assays above

O=C1CCCO1
active: CYP3A5 (gene 1577) 9.92 µM | [7] 50 µM | [8] 9.92 µM
inactive: all other assays above

Cn1cc(-c2ccccc2)c(=O)c(-c2cccc(C(F)(F)F)c2)c1
active: [3] 1.52 µM | [9] 50 µM
inactive: all other assays above

CC(C)(OOC(C)(C)c1ccccc1)c1ccccc1
active: [3] 40.4 µM
inactive: all other assays above

CCCCC(CC)COC(=O)c1ccc(C(=O)OCC(CC)CCCC)c(C(=O)OCC(CC)CCCC)c1 (stereo not given)
inactive: all assays above

Nc1ccc(Oc2ccc(N)cc2)cc1
active: [4] 50 µM
inactive: all other assays above

CCCCCCCCOC(=O)c1ccc(C(=O)OCCCCCCCC)c(C(=O)OCCCCCCCC)c1
inactive: all assays above

Brc1ccc(Oc2ccccc2)cc1
inactive: all assays above

COC(=O)Nc1nc2ccccc2[nH]1
inactive: all assays above

ClCCOCCCl
inactive: all assays above

Clc1ccc(C(c2ccc(Cl)cc2)C(Cl)Cl)cc1
active: [3] 9.55 µM | CYP3A5 (gene 1577) 29.7 µM | [4] 54.7 µM | [5] 22.4 µM | [6] 22.5 µM
inactive: all other assays above

OCCCl
inactive: all assays above

O=C(N[C@H](c1ccccc1)[C@@H]1CN2CCC1CC2)c1c(Cl)ccc(C(F)(F)F)c1Cl
inactive: CYP3A5 (gene 1577) | [8]
active: [1] 87.5 µM | [2] 2.42 µM | [3] 76.2 µM | [4] 85.1 µM | [5] 14.6 µM | [6] 80.1 µM | [7] 73.7 µM | [9] 21.4 µM
